Test results from the supplement of paper PMC13380429.

System: Vero E6 infected with SARS-CoV-2
Test: inhibition of SARS-CoV-2 cytopathic effect; higher = more antiviral protection, active = above 15
Settings: 48 h

Measured: inhibition of SARS-CoV-2 cytopathic effect

CCCCC/C=C\C/C=C\C/C=C\C/C=C\CCCC(=O)Nc1ccc(O)cc1
inactive: 1 nM -2.34% | 8.33 nM -1.32% | 100 nM 3.11% | 833.33 nM 0.42% | 10000 nM -4.16%

O=c1c2ccccc2[se]n1-c1ccccc1 [Ebselen]
inactive: 1 nM 2.29% | 8.33 nM 0.73% | 100 nM 0.59% | 833.33 nM 1.45% | 10000 nM 1.28%

CC(C)=CCC[C@](C)(O[C@@H]1O[C@H](CO)[C@@H](O)[C@H](O)[C@H]1O)[C@H]1CC[C@]2(C)[C@@H]1[C@H](O)C[C@@H]1[C@@]3(C)CC[C@H](O[C@@H]4O[C@H](CO)[C@@H](O)[C@H](O)[C@H]4O[C@@H]4O[C@H](CO)[C@@H](O)[C@H](O)[C@H]4O)C(C)(C)[C@@H]3CC[C@]12C [ginsenoside-RD]
inactive: 1 nM -2.36% | 8.33 nM -1% | 100 nM 2.51% | 833.33 nM 0.27% | 10000 nM 0.18%

Cn1c(=O)c(F)c(Nc2ccc(I)cc2F)c2c(=O)n(C[C@@H](O)CO)cnc21
inactive: 1 nM -3.03% | 8.33 nM -6.23% | 100 nM -11% | 833.33 nM -11.6% | 10000 nM -12.3%

COC1=C(OC)C(=O)C(CCCCCCCCCCO)=C(C)C1=O [idebenone]
inactive: 1 nM -0.23% | 8.33 nM -3.04% | 100 nM -0.1% | 833.33 nM 0.64% | 10000 nM 0.26%

c1ccc2sc(SNC3CCCCC3)nc2c1 [N-cyclohexyl-2-benzothiazolesulfenamide]
inactive: 1 nM 2.74% | 8.33 nM 0.54% | 100 nM -0.9% | 833.33 nM -0.46% | 10000 nM -3.64%
